A number with no mark means an inactive call. For some of these results: Measured potencies and affinities stand elsewhere. Active and inactive are the calls of the source. Unless noted, no rule for the calls is given here.
Assays:
[1] = antimalarial activity against Dd2 strain (AID 2302;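 active = growth inhibition above 50% at the single 2 µM test dose, taken to imply half-maximal potency below 2 µM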;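 also: 0% = DMSO untreated growth and 100% = chloroquine plus artemisinin killed control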); conditions: P. falciparum Dd2 in RBCs, LDH growth readout, 72 h; at 2 µM; active compounds read high
[2] = HepG2 cytotoxicity, primary screen, cytotoxicity control for P. falciparum antimalarial project, cell-based, ATP luminescence (AID 2303;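 active = inhibition above 50%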;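 also: 0% = DMSO wells and 100% = digitonin-killed cells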); conditions: HepG2 viability, 24-48 h, at 10 µM, active compounds read high
[3] = molecular target: L-lactate dehydrogenase (Plasmodium falciparum (isolate CDC / Honduras)) (UniProt Q27743); assay: PfLDH activity inhibition – cell lysate, 3D7 strain, counter-screen for P. falciparum growth inhibition project (AID 2304);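 also: 0% = vehicle and 100% = reference inhibitor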; conditions: P. falciparum 3D7 crude extract, LDH APAD/NBT absorbance; at 2 µM; active compounds read high
[4] = inhibition of 3D7 malaria parasite growth – strain 3D7 (AID 2306);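 also: 0% = DMSO wells and 100% = chloroquine plus artemisinin control wells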; conditions: P. falciparum 3D7 erythrocytic growth, LDH absorbance, 72 h; at 2 µM; active compounds read high
[5] = molecular target: Calcium-dependent protein kinase 1 (Plasmodium falciparum (isolate 3D7)) (UniProt P62344); assay: PfCDPK1 kinase inhibitors, biochemical, TCAMS library (AID 1159585; cut-off not given, nearly all actives have IC50 up to about 0.98 µM;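 also: inhibitors leave more ATP so luminescence rises with inhibition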); conditions: recombinant PfCDPK1, Kinase-Glo ATP depletion luminescence
[6] = molecular target: Plasmodium falciparum protein kinase 6 (PK6, PF3D7_1337100) (UniProt Q8IDW1); assay: PfPK6 kinase inhibitors, biochemical, TCAMS library (AID 1159586); conditions: recombinant PfPK6, Kinase-Glo ATP depletion luminescence
[7] = molecular target: Protein kinase 7 (PK7), Plasmodium falciparum 3D7 (PF3D7_0213400) (UniProt Q7YTF7); assay: inhibition of Plasmodium PK7 catalytic activity – biochemical, TCAMS antimalarial set, Kinase-Glo luminescence (AID 1159587); conditions: recombinant PfPK7, Kinase-Glo ATP depletion luminescence
[8] = molecular target: Calcium-dependent protein kinase 4 (Plasmodium falciparum (isolate 3D7)) (UniProt Q8IBS5); assay: PfCDPK4 kinase inhibitors, biochemical, TCAMS library (AID 1159588; cut-off not given, nearly all actives have IC50 up to about 0.91 µM); conditions: recombinant PfCDPK4, Kinase-Glo ATP depletion luminescence
Sequence of Calcium-dependent protein kinase 4 (Plasmodium falciparum (isolate 3D7)) (Q8IBS5 whole entry, looked up): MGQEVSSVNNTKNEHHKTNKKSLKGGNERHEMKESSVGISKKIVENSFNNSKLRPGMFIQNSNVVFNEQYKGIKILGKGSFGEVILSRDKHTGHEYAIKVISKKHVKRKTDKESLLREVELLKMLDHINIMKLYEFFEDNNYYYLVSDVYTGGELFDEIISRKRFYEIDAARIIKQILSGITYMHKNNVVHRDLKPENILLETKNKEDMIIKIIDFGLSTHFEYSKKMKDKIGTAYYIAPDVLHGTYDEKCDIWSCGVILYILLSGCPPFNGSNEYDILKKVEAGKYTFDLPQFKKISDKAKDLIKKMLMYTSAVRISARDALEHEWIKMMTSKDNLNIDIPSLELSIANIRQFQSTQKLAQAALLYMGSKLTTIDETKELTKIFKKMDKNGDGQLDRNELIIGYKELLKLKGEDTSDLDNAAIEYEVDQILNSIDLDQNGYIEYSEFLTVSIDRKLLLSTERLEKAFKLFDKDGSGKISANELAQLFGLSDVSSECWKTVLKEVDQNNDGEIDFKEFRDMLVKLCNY

Sequence of Plasmodium falciparum protein kinase 6 (PK6, PF3D7_1337100) (Q8IDW1 1-305): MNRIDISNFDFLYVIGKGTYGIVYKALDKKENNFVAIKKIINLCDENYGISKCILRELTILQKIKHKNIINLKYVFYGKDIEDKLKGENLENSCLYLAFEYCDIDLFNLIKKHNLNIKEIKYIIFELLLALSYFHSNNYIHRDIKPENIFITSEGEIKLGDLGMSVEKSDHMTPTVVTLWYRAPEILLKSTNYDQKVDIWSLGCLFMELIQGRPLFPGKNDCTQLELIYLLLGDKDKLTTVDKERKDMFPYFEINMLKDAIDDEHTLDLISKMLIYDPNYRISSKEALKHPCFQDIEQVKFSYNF
Sequence of Calcium-dependent protein kinase 1 (Plasmodium falciparum (isolate 3D7)) (P62344 whole entry, looked up): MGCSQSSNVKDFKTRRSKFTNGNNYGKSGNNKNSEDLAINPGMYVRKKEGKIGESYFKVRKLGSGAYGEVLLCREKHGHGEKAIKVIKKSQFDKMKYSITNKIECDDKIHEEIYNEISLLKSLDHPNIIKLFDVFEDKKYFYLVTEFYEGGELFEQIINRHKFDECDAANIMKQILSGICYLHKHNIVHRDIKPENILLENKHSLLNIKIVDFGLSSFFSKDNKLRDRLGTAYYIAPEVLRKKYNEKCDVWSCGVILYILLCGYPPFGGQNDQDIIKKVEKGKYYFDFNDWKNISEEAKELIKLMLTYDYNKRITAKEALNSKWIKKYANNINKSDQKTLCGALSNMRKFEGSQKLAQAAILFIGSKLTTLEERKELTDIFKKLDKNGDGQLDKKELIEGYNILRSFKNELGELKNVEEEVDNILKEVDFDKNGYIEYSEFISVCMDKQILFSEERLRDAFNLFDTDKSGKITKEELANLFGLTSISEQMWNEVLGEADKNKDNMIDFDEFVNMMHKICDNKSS
Sequence of Protein kinase 7 (PK7), Plasmodium falciparum 3D7 (PF3D7_0213400) (Q7YTF7 1-343): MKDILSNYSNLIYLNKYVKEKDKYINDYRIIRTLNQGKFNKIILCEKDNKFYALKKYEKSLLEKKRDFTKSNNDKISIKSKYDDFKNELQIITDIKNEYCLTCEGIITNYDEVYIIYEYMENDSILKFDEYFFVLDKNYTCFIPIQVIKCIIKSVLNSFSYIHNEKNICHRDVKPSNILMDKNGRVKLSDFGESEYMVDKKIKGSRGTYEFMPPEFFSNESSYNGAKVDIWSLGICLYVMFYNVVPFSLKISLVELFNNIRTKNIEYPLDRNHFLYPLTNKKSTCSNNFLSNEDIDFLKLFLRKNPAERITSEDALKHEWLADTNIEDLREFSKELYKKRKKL
Sequence of L-lactate dehydrogenase (Plasmodium falciparum (isolate CDC / Honduras)) (Q27743 whole entry, looked up): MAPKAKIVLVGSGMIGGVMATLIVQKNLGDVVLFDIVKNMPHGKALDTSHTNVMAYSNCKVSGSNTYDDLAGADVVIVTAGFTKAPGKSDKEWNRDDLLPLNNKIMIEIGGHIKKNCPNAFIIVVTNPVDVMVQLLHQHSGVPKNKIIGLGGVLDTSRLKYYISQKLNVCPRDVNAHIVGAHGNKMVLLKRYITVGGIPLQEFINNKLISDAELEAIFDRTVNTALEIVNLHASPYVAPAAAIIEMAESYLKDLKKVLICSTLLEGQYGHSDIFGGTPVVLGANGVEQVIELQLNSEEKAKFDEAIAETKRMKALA

CN1CCN(c2ccnc3ccc(NC(=O)Nc4cccc5c(C#N)cccc45)cc23)CC1
growth inhibition [1]: 40%
inhibition [2]: -6%
inhibition [3]: 8%
growth inhibition [4]: 91% (active)
outcome [5]: inactive
outcome [6]: inactive
outcome [7]: inactive
outcome [8]: inactive

CCc1ccc(NC(=O)c2ccc(CN3CCCN(CC4CCCCC4)CC3)cc2)cc1
growth inhibition [1]: 48%
inhibition [2]: 48%
inhibition [3]: 3%
growth inhibition [4]: 96% (active)
outcome [5]: inactive
outcome [6]: inactive
outcome [7]: inactive
outcome [8]: inactive

O=C(CN1CCC2(CCC1=O)CC(=O)c1ccccc1O2)NCCN1CCOCC1 (stereo not drawn)
growth inhibition [1]: -4%
inhibition [2]: 6%
inhibition [3]: -4%
growth inhibition [4]: 101% (active)
outcome [5]: inactive
outcome [6]: inactive
outcome [7]: inactive
outcome [8]: inactive

CCOc1ccc(NC(=O)c2cccc(CN3CCCN(Cc4cccc(O)c4)CC3)c2)cc1
growth inhibition [1]: 23%
inhibition [2]: 22%
inhibition [3]: 0%
growth inhibition [4]: 95% (active)
outcome [5]: inactive
outcome [6]: inactive
outcome [7]: inactive
outcome [8]: inactive

Cc1cc(F)ccc1N(c1nc(-c2cc(Cl)ccc2Cl)cs1)C1CCNC1 (stereo not drawn)
growth inhibition [1]: 3%
inhibition [2]: 19%
inhibition [3]: 0%
growth inhibition [4]: 99% (active)
outcome [5]: inactive
outcome [6]: inactive
outcome [7]: inactive
outcome [8]: inactive

FC(F)(F)c1ccc2nc(-c3ccc(-c4ccc(CNCC5CCCO5)cc4)s3)[nH]c2c1 (stereo not drawn)
growth inhibition [1]: 98% (active)
inhibition [2]: 47%
inhibition [3]: -6%
growth inhibition [4]: 101% (active)
outcome [5]: inactive
outcome [6]: inactive
outcome [7]: inactive
outcome [8]: inactive

CCC(C)C(COC(=O)c1cc(OC)c(OC)c(OC)c1)N(C)CCN(C)C(COC(=O)c1cc(OC)c(OC)c(OC)c1)C(C)CC (stereo not drawn)
growth inhibition [1]: 45%
inhibition [2]: 20%
inhibition [3]: 3%
growth inhibition [4]: 84% (active)
outcome [5]: inactive
outcome [6]: inactive
outcome [7]: inactive
outcome [8]: inactive

CCC(=O)Nc1nnc(Cc2ccc(OC)c(OC)c2)s1
growth inhibition [1]: 1%
inhibition [2]: -4%
inhibition [3]: -2%
growth inhibition [4]: 93% (active)
outcome [5]: inactive
outcome [6]: inactive
outcome [7]: inactive
outcome [8]: inactive

CNCCNCc1cccc(-c2cccc(-c3nc4ccc(F)cc4[nH]3)c2)c1
growth inhibition [1]: 15%
inhibition [2]: 20%
inhibition [3]: -2%
growth inhibition [4]: 98% (active)
outcome [5]: inactive
outcome [6]: inactive
outcome [7]: inactive
outcome [8]: inactive

COc1ccc(-c2cccc(NC(=O)c3ccc(Cl)cc3)c2)cc1CN1CCCC1
growth inhibition [1]: 52% (active)
inhibition [2]: 55% (active)
inhibition [3]: -7%
growth inhibition [4]: 97% (active)
outcome [5]: inactive
outcome [6]: inactive
outcome [7]: inactive
outcome [8]: inactive

CNc1cc(-c2ccc3ccnc(N)c3c2)nc(N)n1
growth inhibition [1]: 81% (active)
inhibition [2]: 23%
inhibition [3]: -2%
growth inhibition [4]: 100% (active)
outcome [5]: inactive
outcome [6]: inactive
outcome [7]: inactive
outcome [8]: inactive

Cc1ccc(C(=O)c2oc3ccc4c(C)cc(=O)oc4c3c2C)cc1
growth inhibition [1]: 48%
inhibition [2]: -8%
inhibition [3]: 1%
growth inhibition [4]: 86% (active)
outcome [5]: inactive
outcome [6]: inactive
outcome [7]: inactive
outcome [8]: inactive

COc1cc2c(cc1OC)C(c1ccc(Br)cc1)CN(C)CC2 (stereo not drawn)
growth inhibition [1]: -3%
inhibition [2]: 8%
inhibition [3]: -3%
growth inhibition [4]: 86% (active)
outcome [5]: inactive
outcome [6]: inactive
outcome [7]: inactive
outcome [8]: inactive

O=C(/C=C/c1ccc(-c2nc3ccc(Cl)cc3[nH]2)cc1)NCc1cccc(F)c1
growth inhibition [1]: 68% (active)
inhibition [2]: 1%
inhibition [3]: 2%
growth inhibition [4]: 99% (active)
outcome [5]: inactive
outcome [6]: inactive
outcome [7]: inactive
outcome [8]: inactive

CN1CCC(NCc2cccc(-c3cccc(S(=O)(=O)NCc4ccccc4)c3)c2)CC1
growth inhibition [1]: 6%
inhibition [2]: 57% (active)
inhibition [3]: -2%
growth inhibition [4]: 100% (active)
outcome [5]: inactive
outcome [6]: inactive
outcome [7]: inactive
outcome [8]: inactive

COc1ccccc1CCNC(=O)c1cnc(N2CCN(c3ccncc3)CC2)c(Cl)c1
growth inhibition [1]: 54% (active)
inhibition [2]: 30%
inhibition [3]: 4%
growth inhibition [4]: 98% (active)
outcome [5]: inactive
outcome [6]: inactive
outcome [7]: inactive
outcome [8]: inactive

Clc1cc2c(Nc3ccc(Oc4ccccc4)cc3)ccnc2cc1-c1ccc(CNCCN2CCOCC2)o1
growth inhibition [1]: 89% (active)
inhibition [2]: -2%
inhibition [3]: -4%
growth inhibition [4]: 100% (active)
outcome [5]: inactive
outcome [6]: inactive
outcome [7]: inactive
outcome [8]: inactive

CNCc1cccc(-c2ccc3ccnc(N)c3c2)c1
growth inhibition [1]: 98% (active)
inhibition [2]: 20%
inhibition [3]: 3%
growth inhibition [4]: 101% (active)
outcome [5]: inactive
outcome [6]: inactive
outcome [7]: inactive
outcome [8]: inactive

NC(=NCCCc1ccccc1)c1cccc(C(N)=NCCCc2ccccc2)n1
growth inhibition [1]: -1%
inhibition [2]: 44%
inhibition [3]: -6%
growth inhibition [4]: 98% (active)
outcome [5]: inactive
outcome [6]: inactive
outcome [7]: inactive
outcome [8]: inactive

COc1cccc(-c2nn(C)c3sc(C(=O)Nc4cccnc4)cc23)c1
growth inhibition [1]: 34%
inhibition [2]: 1%
inhibition [3]: -2%
growth inhibition [4]: 86% (active)
outcome [5]: inactive
outcome [6]: inactive
outcome [7]: inactive
outcome [8]: inactive

Cc1cc(-c2ccc(CN3Cc4ccccc4C3)cc2)ccc1S(=O)(=O)NCCN1CCCC1
growth inhibition [1]: 10%
inhibition [2]: 49%
inhibition [3]: -4%
growth inhibition [4]: 94% (active)
outcome [5]: inactive
outcome [6]: inactive
outcome [7]: inactive
outcome [8]: inactive

Cc1cc(NCCC(=O)NCc2cccc(F)c2)nc(Nc2ccccc2)n1
growth inhibition [1]: 15%
inhibition [2]: -4%
inhibition [3]: -3%
growth inhibition [4]: 94% (active)
outcome [5]: inactive
outcome [6]: inactive
outcome [7]: inactive
outcome [8]: inactive

O=C(/C=C/c1ccsc1)N1CCC(CCN2CCC(c3c[nH]c4ccccc34)CC2)CC1
growth inhibition [1]: 24%
inhibition [2]: 37%
inhibition [3]: 4%
growth inhibition [4]: 88% (active)
outcome [5]: inactive
outcome [6]: inactive
outcome [7]: inactive
outcome [8]: inactive

CC(=O)N/N=C/[C@H](CCc1ccccc1)NC(=O)[C@H](CC(C)C)NC(=O)c1cccc(OCCN2CCOCC2)c1
growth inhibition [1]: 78% (active)
inhibition [2]: 13%
inhibition [3]: -6%
growth inhibition [4]: 94% (active)
outcome [5]: inactive
outcome [6]: inactive
outcome [7]: inactive
outcome [8]: inactive

N=c1c2c(n(Cc3ccccc3)c3c1CCC3)CCCC2
growth inhibition [1]: 39%
inhibition [2]: 4%
inhibition [3]: -4%
growth inhibition [4]: 86% (active)
outcome [5]: inactive
outcome [6]: inactive
outcome [7]: inactive
outcome [8]: inactive

Cc1cccc2[nH]c(-c3cccc(-c4cccc(NC(=O)c5cccnc5)c4)c3)nc12
growth inhibition [1]: 56% (active)
inhibition [2]: 28%
inhibition [3]: -5%
growth inhibition [4]: 101% (active)
outcome [5]: inactive
outcome [6]: inactive
outcome [7]: inactive
outcome [8]: inactive

CCOc1ccc2c(NN=Cc3ccccn3)cc(C)nc2c1
growth inhibition [1]: 1%
inhibition [2]: 19%
inhibition [3]: -3%
growth inhibition [4]: 98% (active)
outcome [5]: inactive
outcome [6]: inactive
outcome [7]: inactive
outcome [8]: inactive

CCCOc1ccc(CCNCCCCNCCc2ccc(OCCC)c3ccccc23)c2ccccc12
growth inhibition [1]: 52% (active)
inhibition [2]: 100% (active)
inhibition [3]: 7%
growth inhibition [4]: 93% (active)
outcome [5]: inactive
outcome [6]: inactive
outcome [7]: inactive
outcome [8]: inactive

Cc1nc2ccc3ccc(CNc4ccc(C#N)cc4)cc3c2c(=O)[nH]1
growth inhibition [1]: 56% (active)
inhibition [2]: 55% (active)
inhibition [3]: 8%
growth inhibition [4]: 84% (active)
outcome [5]: inactive
outcome [6]: inactive
outcome [7]: inactive
outcome [8]: inactive

O=C(Nc1ccc(Cl)cc1)N(CC1C[C@H]2CC[C@@H](C1)N2Cc1ccc(C(F)(F)F)cc1)c1ccc(N2CCOCC2)c(F)c1 (stereo partly drawn)
growth inhibition [1]: 36%
inhibition [2]: 31%
inhibition [3]: 0%
growth inhibition [4]: 85% (active)
outcome [5]: inactive
outcome [6]: inactive
outcome [7]: inactive
outcome [8]: inactive

CCN(CC)CCN(Cc1ccc(-c2ccc(C(F)(F)F)cc2)nc1)C(=O)Cn1c(SCc2ccc(F)cc2)nc(=O)c2sccc21
growth inhibition [1]: 66% (active)
inhibition [2]: 43%
inhibition [3]: -2%
growth inhibition [4]: 96% (active)
outcome [5]: inactive
outcome [6]: inactive
outcome [7]: inactive
outcome [8]: inactive

CN(Cc1cccc(O)c1)C1CCN(c2cc(NC(=O)c3ccc(F)cc3)ccn2)C1 (stereo not drawn)
growth inhibition [1]: 6%
inhibition [2]: 5%
inhibition [3]: 5%
growth inhibition [4]: 91% (active)
outcome [5]: inactive
outcome [6]: inactive
outcome [7]: inactive
outcome [8]: inactive

COC(=O)c1cccc(CNCc2cccc(-c3csc(-c4nc5ccccc5[nH]4)c3)c2)c1
growth inhibition [1]: 44%
inhibition [2]: -7%
inhibition [3]: 0%
growth inhibition [4]: 102% (active)
outcome [5]: inactive
outcome [6]: inactive
outcome [7]: inactive
outcome [8]: inactive

CN1CCCc2ccc(NC(=O)c3cnc(-c4ccccc4)cn3)cc21
growth inhibition [1]: 82% (active)
inhibition [2]: 24%
inhibition [3]: 2%
growth inhibition [4]: 87% (active)
outcome [5]: inactive
outcome [6]: inactive
outcome [7]: inactive
outcome [8]: inactive

COc1ccc2nccc([C@@H](O)CN3CCC(NC(=O)COc4nc(SCc5ccc(F)cc5)nc5c4CCC5)CC3)c2c1
growth inhibition [1]: 78% (active)
inhibition [2]: 29%
inhibition [3]: -2%
growth inhibition [4]: 96% (active)
outcome [5]: inactive
outcome [6]: inactive
outcome [7]: inactive
outcome [8]: inactive

CCOc1ccc(C(C)NC(=O)Cc2ccccc2F)cc1OCC (stereo not drawn)
growth inhibition [1]: 44%
inhibition [2]: 15%
inhibition [3]: 6%
growth inhibition [4]: 96% (active)
outcome [5]: inactive
outcome [6]: inactive
outcome [7]: inactive
outcome [8]: inactive

Cc1cc(N(C)C2CCN(C)C2)nc(Nc2ccc(Cl)cc2)n1 (stereo not drawn)
growth inhibition [1]: 88% (active)
inhibition [2]: 8%
inhibition [3]: 0%
growth inhibition [4]: 100% (active)
outcome [5]: inactive
outcome [6]: inactive
outcome [7]: inactive
outcome [8]: inactive

NCCCNc1nc(Nc2ccc(C(F)(F)F)cc2F)c2c(=O)[nH]ccc2n1
growth inhibition [1]: 15%
inhibition [2]: 23%
inhibition [3]: -1%
growth inhibition [4]: 95% (active)
outcome [5]: inactive
outcome [6]: inactive
outcome [7]: inactive
outcome [8]: inactive

Fc1ccc(Nc2ccnc3cc(-c4cccc(CN5CCCCC5)c4)ccc23)c(Cl)c1
growth inhibition [1]: 58% (active)
inhibition [2]: 3%
inhibition [3]: -1%
growth inhibition [4]: 91% (active)
outcome [5]: inactive
outcome [6]: inactive
outcome [7]: inactive
outcome [8]: inactive

CCC(CO)NCC(O)Cn1c2ccc(Br)cc2c2cc(Br)ccc21 (stereo not drawn)
growth inhibition [1]: 87% (active)
inhibition [2]: 18%
inhibition [3]: -6%
growth inhibition [4]: 100% (active)
outcome [5]: inactive
outcome [6]: inactive
outcome [7]: inactive
outcome [8]: inactive

NC(N)=NN=Cc1c2ccccc2c(Cl)c2c(Cl)cccc12
growth inhibition [1]: 72% (active)
inhibition [2]: 71% (active)
inhibition [3]: -3%
growth inhibition [4]: 91% (active)
outcome [5]: inactive
outcome [6]: inactive
outcome [7]: inactive
outcome [8]: inactive

Reference: PubChem BioAssay
